Measured values published in the supplement of paper PMC13380429.

Tested on: Vero E6 infected with SARS-CoV-2
Experiment: inhibition of SARS-CoV-2 cytopathic effect; higher = more antiviral protection, active = above 15
Conditions: 48 h

Measured: inhibition of SARS-CoV-2 cytopathic effect

CCCCOc1ccc(C(=O)Nc2ccc(F)cc2F)cc1
inactive: 1 nM -1.89% | 8.33 nM 2.63% | 100 nM -3.66% | 833.33 nM -1.37% | 10000 nM -1.07%

O=c1[nH]nc2c3c(cccc13)N=C(CN1Cc3ccccc3C1)N2
inactive: 1 nM 0.7% | 8.33 nM -0.79% | 100 nM 0.78% | 833.33 nM 0.24% | 10000 nM 1.13%

CCN[C@H]1CN(CCCOC)S(=O)(=O)c2sc(S(N)(=O)=O)cc21 [brinzolamide]
inactive: 1 nM 0.37% | 8.33 nM -1.59% | 100 nM -2.91% | 833.33 nM -1.67% | 10000 nM -2.11%

Cc1ccc(C(=O)Nc2ccc(Oc3cc4cnn(C)c4cc3-c3cn[nH]c3)c(F)c2)c(=O)n1-c1ccc(F)cc1
inactive: 1 nM -0.46% | 8.33 nM 1.35% | 100 nM -1.01% | 833.33 nM -1.13% | 10000 nM -2.06%

O=[N+]([O-])O[C@@H]1CO[C@H]2[C@@H]1OC[C@@H]2O [isosorbide-mononitrate]
inactive: 1 nM -2.43% | 8.33 nM -1.06% | 100 nM -1.7% | 833.33 nM 2.64% | 10000 nM 1.45%

NCCCCN=C(N)N [agmatine]
inactive: 1 nM 2.36% | 8.33 nM 2.56% | 100 nM -1.24% | 833.33 nM -2.12% | 10000 nM -4.69%

CN(C)C(=O)c1ccc(S(=O)(=O)c2ccc(NC(=O)[C@@](C)(O)C(F)(F)F)c(Cl)c2)cc1
inactive: 1 nM -0.45% | 8.33 nM 0.49% | 100 nM 0.27% | 833.33 nM 0.59% | 10000 nM -3.54%
